In the library only some 2.4% were active in any assay of this set; here they are far more common.
TDP1 inh: blocks human tyrosyl-DNA phosphodiesterase 1; Potency, µM (top dose mostly 130 µM), for the others: at the highest dose activity change, negative = inhibition, usual class: inhibitors; AID 485290; recombinant TDP1, AlphaScreen DNA substrate cleavage; 0.28% of 350,000 active; note: % is set by controls: 0 for no effect and ±100 for the full control effect; nearly all actives have a fitted effect of over 40% in size
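Tdp1 1 nM final; 15 min RT w/ cpd; substrate 15 nM, 5 min; beads 10 ug/ml, 10 min; AlphaScreen read. Neg ctrl: no enzyme.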
POLK inh: blocks human DNA polymerase kappa activity; Q9UBT6; purified Pol kappa, fluorescent DNA synthesis assay, 10 min; Potency, µM (highest dose often 107 µM), without a hit: top-dose activity, negative = inhibition, hits mostly inhibitors; 0.53% of 400,000 active; AID 588579; note: % is set by controls: 0 for no effect and ±100 for the full control effect
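Kinetic fluorescence screen: compound preincubated 15 min RT with 10 nM enzyme; 50 nM substrate (final) initiates; reads at 0/10 min.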
POLH inh: inhibitors of human DNA polymerase eta. Q9Y253. recombinant Pol eta, fluorescent DNA replication assay. Potency, µM (highest dose often 114 µM), for inactives: at the highest dose activity change, negative = inhibition, usual class: inhibitors. 1.2% of 390,000 active. AID 588591; note: % is set by controls: 0 for no effect and ±100 for the full control effect
Target sequence (Q9Y253 whole entry, looked up): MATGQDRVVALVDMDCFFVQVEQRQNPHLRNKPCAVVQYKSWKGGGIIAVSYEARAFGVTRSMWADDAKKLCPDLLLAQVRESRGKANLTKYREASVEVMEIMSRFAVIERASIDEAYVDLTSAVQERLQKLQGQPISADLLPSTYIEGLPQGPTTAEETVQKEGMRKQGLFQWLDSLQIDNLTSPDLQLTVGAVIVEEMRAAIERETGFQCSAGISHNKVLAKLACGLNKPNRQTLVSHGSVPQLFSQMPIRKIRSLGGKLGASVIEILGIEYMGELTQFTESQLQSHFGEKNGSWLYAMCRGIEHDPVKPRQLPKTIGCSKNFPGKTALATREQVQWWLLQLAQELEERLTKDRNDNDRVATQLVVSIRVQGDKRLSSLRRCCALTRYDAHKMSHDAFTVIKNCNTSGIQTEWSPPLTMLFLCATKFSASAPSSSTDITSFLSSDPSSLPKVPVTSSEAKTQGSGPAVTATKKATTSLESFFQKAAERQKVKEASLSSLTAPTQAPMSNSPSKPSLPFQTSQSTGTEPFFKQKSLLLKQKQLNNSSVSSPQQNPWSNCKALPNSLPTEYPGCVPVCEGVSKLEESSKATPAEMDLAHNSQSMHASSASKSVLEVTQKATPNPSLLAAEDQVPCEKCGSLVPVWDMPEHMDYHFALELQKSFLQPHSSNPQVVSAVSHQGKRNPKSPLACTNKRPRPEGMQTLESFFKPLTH
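Pol eta (10 nM) was preincubated with compounds for 15 min at room temperature, after which fluorescent replication substrate (50 nM final) was added to start the reaction. Fluorescence was read kinetically at 0 and 10 min.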
POLI inh: DNA polymerase iota (human) inhibition; Q9UNA4; Pol iota fluorescent replication assay, 10 min; Potency, µM (top dose mostly 115 µM), for the others: at the top dose activity, negative = inhibition, usual class: inhibitors; 1% of 390,000 active
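Pol iota at 10 nM preincubated 15 min with compounds at room temperature; reaction started with fluorescent substrate, 50 nM final. Fluorescence read kinetically at 0 and 10 min; buffer-only wells as negative control.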
FEN1 inhibitor: human FEN1 inhibition; P39748; Recombinant FEN1 flap cleavage, fluorescence, 15 min; Potency, µM (highest dose often 114 µM), inactives show at the top dose activity change, negative = inhibition, usual class: inhibitors; 0.35% of 390,000 active; AID 588795; note: % is set by controls: 0 for no effect and ±100 for the full control effect; nearly all actives have a fitted effect of over 65% in size
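Concentration–response screening of FEN1 (10 nM): 15 min compound preincubation at room temperature, reaction started with 50 nM substrate and read at 0 and 15 min. Corrected, normalized data were fitted by a four-parameter Hill equation.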
POLB inh: DNA polymerase beta (human) inhibition; P06746; Pol beta primer extension/strand displacement, fluorescence kinetic; Potency, µM (highest dose often 114 µM), for inactives: top-dose activity change, negative = inhibition, hits mostly inhibitors; 1.3% of 340,000 active; AID 485314; note: % is set by controls: 0 for no effect and ±100 for the full control effect
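Reaction started by 50 nM substrate onto compound-treated Pol beta (10 nM, 15 min preincubation, room temperature); plates read at 0 min and 10 min. Normalized concentration-effect data fitted by four-parameter Hill equation.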
The depositor's hits bear a star; ? = inconclusive; . = no result given; ! = not confirmed by another sample; [ ] = another dose, or the depositor's remark. Calls come from the whole dose curve; as a rule, active = well fitted curve in the direction sought with a large enough effect; inconclusive = small, poorly fitted or top-dose-only effect, or another doubt; inactive = no such curve, though single readings can be large; an effect the other way counts as inactive or inconclusive. Potency is the fitted concentration of half-maximal effect.

SMILES	TDP1 inh	POLK inh	POLH inh	POLI inh	FEN1 inhibitor	POLB inh
CCn1c(SCC(=O)N/N=C/C=C/c2ccco2)nnc1-c1ccccc1	22µM*	79µM*	?	56µM*	-3%	40µM*
COc1ccc(C)cc1NC(=O)COC(=O)c1ccc([N+](=O)[O-])o1	3%	1%	-15%	27%	-12%	5%
O=C(O)c1ccc(-n2c(/C=C\c3ccc(O)cc3)nc3ccccc3c2=O)cc1	-1%[12.3 µM]	-1%	-10%	-7%	-9%	-4%
O=C(c1ccccc1)c1c(O)cc(-c2ccccc2)oc1=O	0%	-17%	-9%	-5%	-4%	16µM*
C(=Nc1cnc2ccccc2c1)c1ccnc2ccccc12	.	-3%	.	21%	11%	.
O=C(C[n+]1ccccc1)Nc1c(Cl)cc(Cl)cc1Cl	6%	-11%	-12%	23%	-12%	8.9µM*
CN(Cc1ccccc1)C(=O)COC(=O)/C=C/c1ccco1	40µM*	?	?	?	-11%	14µM*
CCn1c(SCC(=O)N/N=C/c2ccc(C)o2)nnc1-c1ccccc1	5%	2%	-8%	56%	-6%	-1%
COc1cccc(NC(=O)Cn2nnc(C(=O)NCCc3ccccc3)c2N)c1	-13%	-34%	8%	32µM*	12%	?
COC(=O)N1CCC2(CC1)CN(C(=O)Nc1cccc(F)c1)C2	.	5%[60.1 µM]	.	.	.	.
Cc1ccc(SC2=NS(=O)(=O)c3ccccc32)c(C)c1	1%	-16%	.	-5%	-25%	.
CC(C)[C@H](NC(=O)OCc1ccccc1)C(=O)OCC(=O)NCc1ccco1	.	-25%	50µM*	16µM*	18%	.
O=C(NC1CCCCC1)c1c2c(nc3ccccc13)CCC2	-6%	-19%	?	79µM*	-9%	20µM*
CCCCCCn1c(=O)[nH]c2nc3cc(N)ccc3nc2c1=O	-5%	-16%	-23%	27%	-1%	10µM*
CC(NS(=O)(=O)c1ccccc1)C(=O)NCc1ccco1 (configuration not stated)	.	?	?	40µM*	9%	?
O=C(c1ccccc1O)N(Cc1ccco1)Cc1cccs1	0%	.	.	.	.	.
CCn1cnc2c(Nc3ccc(CC(=O)N=C(N)N)cc3)nc(C#N)nc21	-3%	.	.	.	.	.
COc1ccc(N2Cc3cccc(C(=O)N4CCOCC4)c3C2=O)cc1	2%	4%	-8%	17%	9%	3%
CCOc1cc(/C=C2\SC(=S)N(Nc3ccccc3)C2=O)ccc1O	10%	?	?	?	?	13µM*
COc1ccc(CNc2ncncc2-c2cccc(C#N)c2)c(OC)c1	.	5%[60.1 µM]	.	.	.	.
CC1=NN(c2cccc(Cl)c2)C(=O)C1	9%	-20%	-16%	3.5µM*	5%	1%
O=C(CNC(=O)c1ccccc1)N[C@H](C(=O)Nc1cc(C(F)(F)F)ccc1Cl)c1ccccc1	1%	.	.	.	.	.
Cn1cc(S(=O)(=O)N2CCCCC2)cc1C(=O)NCc1ccc(Cl)cc1	-7%	-15%[60.1 µM]	-21%	-11%	-1%	34%
COC(=O)COc1ccc2oc(=O)cc(-c3cc4cccc(OC)c4o3)c2c1	45µM*	1%	?	36%	10%	2%
O=C(COc1ccccc1Cl)Nc1cc(NC(=O)COc2ccccc2Cl)cc(C(=O)O)c1	35µM*	-13%	-17%	140%	4%	79µM*
SMILES	TDP1 inh	POLK inh	POLH inh	POLI inh	FEN1 inhibitor	POLB inh
N=c1c(S(=O)(=O)c2ccccc2)cc2c(=O)n3ccccc3nc2n1Cc1ccco1	1%	-15%	?	?	-11%	18µM*
CC(=O)c1c(C)[nH]c(C(=O)OCC(=O)Nc2ncc(Cl)c(C)c2Cl)c1C	-5%	-30%	89µM*	?	-14%	?
CCOC(=O)C1=C(CSc2nc(CC)c(C)cc2C#N)OC(N)=C(C#N)C1c1ccc(OC)cc1 (configuration not stated)	5%[56.1 µM]	-11%	-23%	?	?	1%
Cc1ccc(Sc2c(C)nn(C(=O)c3ccc(Cl)cc3)c2C)cc1	.	11%	-10%	-12%	0%	-1%
Nc1ccc(S(=O)(=O)N2CCN(S(=O)(=O)c3c(F)cccc3F)CC2)cc1	1%	.	.	.	.	.
O=[N+]([O-])c1ccc(O/N=[N+](\[O-])N2CCN(c3ncccn3)CC2)c([N+](=O)[O-])c1	.	-4%	.	?	-21%	.
O=C(NCC(c1ccco1)N1CCCC1)c1ccc(S(=O)(=O)Nc2ccccc2F)cc1 (configuration not stated)	0%	-4%	-22%	22%	1%	.
CCC(=O)NC(c1ccc(C)s1)c1cc(Cl)c2cccnc2c1O (configuration not stated)	0%	.	.	.	.	.
OC[C@@H]1O[C@](CO)(O[C@H]2O[C@H](CO)[C@@H](O)[C@H](O)[C@H]2O)[C@H](O)[C@H]1O	.	1%[19.4 µM]	.	.	.	.
CC(C)(C)n1ncc2c(=O)n(Cc3cccc(C(F)(F)F)c3Cl)cnc21	.	-15%	.	6%	-23%	.
N#Cc1nc(Nc2ccccc2)nc(NC2CCCC2)n1	10%	.	.	.	.	.
CCN1C(=O)/C(=C\c2ccc(-c3cccc(C(=O)OC)c3)o2)SC1=Nc1ccc(C(=O)O)cc1	.	.	.	.	.	-22%
Cc1cc(C(=O)CSc2nnc(-c3ccccc3)n2-c2ccccc2)c(C)n1-c1ncn[nH]1	-11%	?	20µM*	?	-33%	40µM*
CCCN1CCCc2cc(CN)ccc21	3%	0%	89µM*	3.2µM*	-14%	10%
COc1cc(/C=N/N2C(C)CCCC2C)cc(Br)c1O (configuration not stated)	0%	1%	-12%	-21%	-3%	8%
CC1=NN(c2ccc(C(=O)OC(C)C)cc2)C(=O)/C1=C\C=C\c1ccco1	0%	-3%	?	-2%	-9%	50µM*
CCn1c2ccccc2c2cc(NC(=O)COC(=O)c3ccccc3F)ccc21	2%	-12%	-15%	23%	-4%	24%
O=c1c([N+](=O)[O-])c(O)c2ccccc2n1Cc1ccccc1	.	-16%	-12%	6%	11µM*	7%
O=C(O)[C@@H](O)[C@@H](O)[C@H](O)[C@H](O)CO	7.9µM*!	6%[60.1 µM]	.	?	-6%	.
COc1cc(C(=S)N2CCCCC2)ccc1O	-2%	-3%[60.1 µM]	4%	56µM*	-8%	7%
Cc1c(C(=O)NCc2ccccc2)oc2c1-c1[nH]ncc1CC2	6%	1%	-5%	9%	-2%	-21%

Compound activity (PubChem BioAssay)
